# Laboratory results reported in PubChem BioAssay (NCATS).
# Records with an inconclusive call do not appear. A call without a number means that no potency is given here. The source made the active and inactive calls. The call rests on the fitted dose curve.
# Molecular target: Vitamin D3 receptor (Homo sapiens) (UniProt P11473)
# Assay: qHTS assay for small molecule antagonists of vitamin D receptor signaling (AID 588541);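 further: receptor activated by calcitriol during compound treatment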
# Details: HEK293T VDR-UAS-bla, beta-lactamase ratio, antagonist mode; series mostly up to 76.7 µM
# From the text: NIH Chemical Genomics Center [NCGC]
# U.S. Environmental Protection Agency [EPA]
# National Institutes of Environmental Health Sciences [NIEHS]
# National Toxicology Program [NTP]
# The Vitamin D receptor (VDR) is a member of nuclear hormone receptor superfamily and it plays a critical role in calcium homeostasis and bone metabolism. It plays a role in inducing cell differentiation, inhibiting cell growth and in thrombogenicity. So, VDR that mediates these effects represents a pharmacological target in prevention and treatment of hyperproliferative malignancies, such as cancer and psoriasis, cardiovascular, immunological, inflammatory and renal diseases etc.
# NCGC Assay Protocol Summary
# Using a beta-lactamase reporter-gene under control of Vitamin D receptor (VDR) response element, a cell-based assay [GeneBLAzer (VDR -UAS-bla assay developed by Invitrogen] was used to measure VDR ligands signaling. GeneBLAzer VDR -UAS-bla HEK293T cells were used with assay medium containing 2% charcoal-stripped FBS. The assay was performed in clear bottom black Greiner 1536-well plates. Library compounds were measured for their ability to inhibit the reporter gene activity. Compounds were screened in a titration series in 1536-well format. The fluorescence intensity (405 nm excitation, 460/530 nm emission) was measured using an EnVision plate reader. Data was normalized relative to 1-alpha,25-Dihydroxy vitaminD3 control (50 nM, 100%) and DMSO only wells (basal, 0%). Concentration-response titration points for each compound were fitted to the Hill equation yielding concentrations of half-maximal inhibition (IC50) and maximal response (efficacy) values.
# qHTS protocol for VDR beta-lactamase assay in antagonist mode
# [Step] [Parameter] [Value] [Description]
# 1. Reagent; 5 uL; 2000 cells/well
# 2. Incubation; 37 C for 5 hrs
# 4. Controls (DMSO); 23 nL,
# 5. Agonist (Stimulator); 1uL; 1-alpha,25-Dihydroxy vitaminD3 at 50 nM and 3 nM final concentrations
# 6. Incubation; 37 C for 16 hrs
# 7. Detection reagent; 1 uL of CCF4-dye
# 8. Incubation; RT for 2 hrs
# 9. Detection; Fluorescence; Envision plate reader
# Sequence of Vitamin D3 receptor (Homo sapiens) (P11473 whole entry, looked up): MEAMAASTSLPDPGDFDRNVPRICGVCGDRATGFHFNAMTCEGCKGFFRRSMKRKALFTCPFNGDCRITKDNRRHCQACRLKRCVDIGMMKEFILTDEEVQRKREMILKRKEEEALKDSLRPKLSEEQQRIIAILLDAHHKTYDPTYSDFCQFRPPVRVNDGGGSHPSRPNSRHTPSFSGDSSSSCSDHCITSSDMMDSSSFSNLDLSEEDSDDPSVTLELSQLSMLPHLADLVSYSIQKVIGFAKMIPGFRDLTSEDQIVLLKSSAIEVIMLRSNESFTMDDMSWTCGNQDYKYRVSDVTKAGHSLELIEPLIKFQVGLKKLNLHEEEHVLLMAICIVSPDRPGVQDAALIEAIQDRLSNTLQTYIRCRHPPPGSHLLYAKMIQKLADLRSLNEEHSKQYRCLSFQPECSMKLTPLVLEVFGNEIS
row,Structure (SMILES),Potency
1,Cc1ccc(S(N)(=O)=O)cc1,inactive
2,NC(=O)c1ccc([N+](=O)[O-])cc1,inactive
3,OCC(CBr)(CBr)CBr,inactive
4,c1ccc(SCCSc2ccccc2)cc1,inactive
5,O=[N+]([O-])c1cc(Cl)c(Cl)c(Cl)c1Cl,inactive
6,CCN(CC)c1ccc(N)cc1,inactive
7,CCNC(=S)NCC,inactive
8,OC1CCCCC1,inactive
9,COc1ccc(C)cc1N,inactive
10,CCCCCCCCC1CO1 (stereo not given),inactive
11,CC1=C(/C=C/C(C)=C/C=C/C(C)=C/C=O)C(C)(C)CCC1,inactive
12,c1cc2c3c(c1)ccc1cccc(c13)C2,inactive
13,Cc1ccccc1OCC1CO1 (stereo not given),inactive
14,COc1ccc(C(=O)Nc2ccccc2)cc1[N+](=O)[O-],inactive
15,O=[N+]([O-])c1ccc(F)cc1F,inactive
16,c1c[nH]cn1,inactive
17,Cc1cc(-c2ccc(N=Nc3cc(S(=O)(=O)O)c4ccccc4c3N)c(C)c2)ccc1N=Nc1cc(S(=O)(=O)O)c2ccccc2c1N,inactive
18,C=Cc1cccc(C)c1,inactive
19,C=CC(=O)CC,inactive
20,CCCCC(CC)COP(=O)(OCC(CC)CCCC)OCC(CC)CCCC (stereo not given),inactive

row,Structure (SMILES),Potency
1,CCCCOC(=O)COc1ccc(Cl)cc1Cl,inactive
2,Oc1c(Cl)cc(Cl)c(Cl)c1Cl,inactive
3,CC(=O)CC(=O)Nc1ccccc1,inactive
4,CN(C)c1ccc(Cc2ccc(N(C)C)cc2)cc1,inactive
5,CC/C=C/C/C=C/C/C=C/CCCCCCCC(=O)OCC,inactive
6,CCCCC(CC)COC(=O)COc1ccc(Cl)cc1Cl (stereo not given),inactive
7,c1ccc(COCc2ccccc2)cc1,inactive
8,Cc1ccc(C(=O)O)cc1[N+](=O)[O-],inactive
9,Nc1cnn([C@@H]2O[C@H](CO)[C@@H](O)[C@H]2O)c(=O)n1,inactive
10,CC(/C=C/C=C(C)/C=C/C(=O)O)=C\C=C\C=C(C)\C=C\C=C(C)\C=C\C(=O)O,inactive
11,C=CC(C)(O)CCCC(C)CCCC(C)CCCC(C)C (stereo not given),inactive
12,CC(=O)Nc1cccc(C)c1,inactive
13,CC(C)S,inactive
14,CC(C)(C)C(=O)C1C(=O)c2ccccc2C1=O,inactive
15,CC(CCC(=O)O)(c1ccc(O)cc1)c1ccc(O)cc1,inactive
16,CCc1ccc(C(c2ccc(CC)cc2)C(Cl)Cl)cc1,inactive
17,Cc1ccc(N)cc1[N+](=O)[O-],inactive
18,O=[N+]([O-])c1cccc(I)c1,inactive
19,COc1ccc([N+](=O)[O-])cc1N,inactive
20,Oc1cc(Cl)cc(Cl)c1Cl,inactive
